Experimental data reported in PubChem BioAssay (NCATS).
Starred links: 1 amine or outer side, 2 acyl side, 3 side chain; linkers in the order of their positions; H or OH if unused. Positions of bridges follow the written chain, without caps; N, C: chain ends. Non-standard residues stand in square brackets, D forms with d. Residues, ends and D or L forms follow the SMILES beside them. *: point of attachment. X2 = NC1=C[C@@H](O)C[C@H]([C@H](N[*:1])C(=O)[*:2])N1; ΔAla(3-NHCONH2) = NC(=O)NC=C(N)C(=O)O; β3hOrn = NCCC[C@H](N)CC(=O)*; Dap = NC[C@H](N)C(=O)O

Experiment: qHTS profiling of the MIPE4 collection as inhibitors of Plasmodium falciparum (HB3) proliferation (AID 743347);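 further: plate controls were DMSO vehicle wells for no effect and artemisinin wells for full effect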
Conditions: P. falciparum HB3 in erythrocytes, SYBR Green DNA, 72 h; at 28.5 µM (top of the series)
Outline: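 Erythrocytes infected with P. falciparum (0.3% parasitemia, 2.5% hematocrit) incubated with compounds 72 h at 37 C, 5% CO2. Lysis with saponin/Triton buffer containing SYBR Green I, overnight at room temperature in the dark; DNA fluorescence (485/535 nm) normalised to 0.29 uM artemisinin and DMSO.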

Row | SMILES | growth, % of control [%]
1 | COC1=C2C[C@H](C)C[C@H](OC)[C@@H](O)[C@@H](C)C=C(C)[C@H](OC(N)=O)[C@@H](OC)C=CC=C(C)C(=O)NC(=CC1=O)C2=O | 2.93
2 | CCCC[C@@H]1C[C@@H](C(=O)NC([C@H](C)Cl)[C@H]2O[C@H](S)[C@H](O)[C@@H](O)[C@@H]2O)N(C)C1 (some centres not stated) | 52.4
3 | CN[C@@H]1[C@@H](O[C@H]2[C@H](O[C@H]3[C@H](O)[C@@H](O)[C@H](N=C(N)N)[C@@H](O)[C@H]3N=C(N)N)O[C@@H](C)[C@]2(O)C=O)O[C@@H](CO)[C@H](O)[C@H]1O | 86.4
4 | O=CN(O)CCCP(=O)(O)O | 9.42
5 | CC(C)=CCCC(C)=CCNCCNC1C2CC3CC(C2)CC1C3 (configuration not stated) | 2.71
6 | C[C@]1(COc2ccc(N3CCC(Oc4ccc(OC(F)(F)F)cc4)CC3)cc2)Cn2cc([N+](=O)[O-])nc2O1 | 88.7
7 | CN(C)CCC=C1c2ccccc2COc2ccccc21 | 96.7
8 | CN([C@@H](Cc1ccc(O[S+](=O)([O-])c2cccc3cnccc23)cc1)C(=O)N1CCN(C(=O)OCc2ccccc2)CC1)[S+](=O)([O-])c1cccc2cnccc12 | 8.42
9 | CC(=O)NCC1CN(c2ccc(N3CCOCC3)c(F)c2)C(=O)O1 (configuration not stated) | 99
10 | C[C@H]1CCN(C(=O)CC#N)C[C@H]1N(C)c1ncnc2[nH]ccc12 | 114
11 | COc1cc(C)c2c(Oc3cccc(C(F)(F)F)c3)c(OC)cc(NCCCC(C)N)c2n1 (configuration not stated) | 2.71
12 | COc1ccc(S(=O)(=O)N(CCO)c2ccccc2CN(C)CC=Cc2ccc(Cl)cc2)cc1 | 9.71
13 | Cc1nc2c(C#N)cccc2n1-c1ccc(C(=O)NC2CC2)s1 | 4.26
14 | CC1(C)O[C@@H]2[C@H]3OC(C)(C)O[C@]3(COS(N)(=O)=O)OC[C@H]2O1 | 59.9
15 | C[C@H]1Cc2c([nH]c3cc(Cl)c(F)cc23)[C@@]2(N1)C(=O)Nc1ccc(Cl)cc12 | 7.99
16 | CN(C(=O)OC(C)(C)C)[C@@H](Cc1ccc(O[S+](=O)([O-])c2cccc3cnccc23)cc1)C(=O)N1CCN(C(=O)OCc2ccccc2)CC1 | 8.16
17 | CC(C)(C)OC(=O)N[C@@H](Cc1ccc(O[S+](=O)([O-])c2cccc3cnccc23)cc1)C(=O)Nc1ccc(-c2ccccc2)cc1 | 4.11
18 | NCCC[C@H](N)CC(=O)N[C@H]1CNC(=O)[C@H]([C@H]2C[C@H](O)C=C(N)N2)NC(=O)C(=CNC(N)=O)NC(=O)[C@H](CO)NC(=O)[C@H](CO)NC1=O (β3hOrn-[Dap]SS[ΔAla(3-NHCONH2)][X2]; lactam 1-C) | 100
19 | C[C@H]1C[C@H]2C3CCC4=CC(=O)C=C[C@@]4(C)[C@@]3(Cl)[C@@H](O)CC2(C)[C@@]1(OC(=O)c1ccco1)C(=O)CCl (some centres not stated) | 5.44
20 | CCN(CC)CCOc1ccc2c(=O)c3ccc(Cl)cc3n(CCN(CC)CC)c2c1 | 5.14
21 | CO[C@H]1C=CO[C@@]2(C)Oc3c(C)c(O)c4c(O)c(c(C=NN5CCN(C)CC5)c(O)c4c3C2=O)NC(=O)C(C)=CC=CC(C)[C@H](O)[C@@H](C)[C@@H](O)[C@@H](C)[C@@H](OC(C)=O)[C@H]1C (some centres not stated) | 6.73
22 | CCOc1ccc(F)cc1C1(O)C(N)=Nc2ccc(Cl)cc21 (configuration not stated) | 5.81
